# Measurements published in PubChem BioAssay (NCATS).
# Where “and” joins values, the source holds several entries; their conditions need not be identical. Equal values may be shown once. Inconclusive results are not listed. Where a call stands in place of a potency, no number is given. Some structures have more than one record in an assay (separate samples or runs), and their calls can disagree. Calls of active or inactive are those of the source. Unless noted, calls follow the shape of the dose curve; as a rule, active = well fitted curve in the direction sought with a large enough effect; inconclusive = small, poorly fitted or top-dose-only effect, or another doubt; inactive = no such curve, though single readings can be large; an effect the other way counts as inactive or inconclusive.
# Legend:
# [1] = Counterscreen qHTS for small molecule stabilizers of the endoplasmic reticulum resident proteome: GLuc-NoTag assay (AID 1508627); also: potency is read from the fitted curve at half-maximal effect
# How it was run: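 Counterscreen line: SH-SY5Y-GLuc-NoTag cells, treated with compound 19 hr before a 4 hr, 100 nM thapsigargin calcium depletion. Secreted Gaussia luciferase in the medium was measured by luminescence after coelenterazine was added (0.07x final), with cells unlysed.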
# [2] = Confirmatory qHTS for small molecule stabilizers of the endoplasmic reticulum resident proteome: Secreted ER Calcium Modulated Protein (SERCaMP) assay (AID 1508628); also: nearly all actives have a fitted effect of over 40% in size; also: potency is read from the fitted curve at half-maximal effect
# How it was run: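 Reporter secretion upon ER calcium depletion (100 nM thapsigargin, 4 h, 37C) is measured as medium luminescence with coelenterazine, after 16 h compound pretreatment of SH-SY5Y-GLuc-SERCaMP cells; primary at three concentrations up to 38.3 uM, follow-up at 11 (up to 76.6 uM).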
# [3] = Cell Viability qHTS for small molecule stabilizers of the endoplasmic reticulum resident proteome (AID 1508629); details: cell viability counter-screen, 100 nM thapsigargin for final 4 h;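 also: compound exposure about 46 h in total before the viability read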; also: potency is read from the fitted curve at half-maximal effect;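 as to max response: human SH-SY5Y neuroblastoma cells carrying the GLuc-SERCaMP reporter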
# [4] = Primary qHTS for small molecule stabilizers of the endoplasmic reticulum resident proteome: Secreted ER Calcium Modulated Protein (SERCaMP) assay (AID 1508630); also: potency is read from the fitted curve at half-maximal effect
# How it was run: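 The SH-SY5Y reporter protocol was run at 3 concentrations up to 38.3 uM (primary) or 11 concentrations (follow-up): 16 h compound, 100 nM thapsigargin for 4 h, then extracellular luciferase luminescence.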
# [5] = A High-Content qHTS Against Drug Library for the Identification of Small Molecules that Inhibit DYT1 Early Onset Primary Dystonia-Associated Cell Pathology (AID 1645839; calls by dose curve; also: potency is read from the fitted curve at half-maximal effect)
# How it was run: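 High-content imaging quantified EGFP-TorsinA mislocalization in HEK293-derived cells inducibly expressing DYT1 mutant torsinA, after 48 h exposure to compound given together with tetracycline induction. Cell count served as a toxicity channel alongside %pathology.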
# [6] = biological target: Cytochrome P450 2D6 (Homo sapiens) (UniProt P10635); test: Cytochrome P450 family 2 subfamily D member 6 (CYP2D6) small molecule antagonists: luciferase biochemical (cell-free) qHTS assay (AID 1645840; active = well fitted curve in the direction sought with a large enough effect in the repeat runs; an effect the other way counts as inactive or inconclusive; also: nearly all actives have a fitted effect of over 55% in size; also: potency is read from the fitted curve at half-maximal effect)
# Cytochrome P450 2D6 (Homo sapiens), sequence (P10635 whole entry, looked up): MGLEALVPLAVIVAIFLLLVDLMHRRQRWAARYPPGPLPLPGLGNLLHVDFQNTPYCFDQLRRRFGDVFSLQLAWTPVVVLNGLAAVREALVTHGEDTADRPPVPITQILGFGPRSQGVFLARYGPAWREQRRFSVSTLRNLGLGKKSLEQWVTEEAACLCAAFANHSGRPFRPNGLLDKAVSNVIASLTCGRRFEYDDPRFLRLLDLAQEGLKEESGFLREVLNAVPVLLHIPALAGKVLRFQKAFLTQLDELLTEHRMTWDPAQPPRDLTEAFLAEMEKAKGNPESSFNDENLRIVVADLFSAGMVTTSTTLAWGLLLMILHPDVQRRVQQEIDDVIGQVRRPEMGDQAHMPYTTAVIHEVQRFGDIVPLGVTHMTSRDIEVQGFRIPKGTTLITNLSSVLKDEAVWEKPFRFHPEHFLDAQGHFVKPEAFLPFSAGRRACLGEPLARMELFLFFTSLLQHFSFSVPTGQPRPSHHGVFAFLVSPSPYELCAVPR
# How it was run: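 P450-Glo CYP2D6 system: proluciferin substrate converted by enzyme to luciferin, read by luminescence proportional to activity. Enzyme-substrate mix with compound 10 min at room temperature, then NADPH regeneration 1 h before detection reagent.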
# [7] = biological target: Cytochrome P450 3A4 (Homo sapiens) (UniProt P08684); test: Cytochrome P450 family 3 subfamily A member 4 (CYP3A4) small molecule antagonists: luciferase qHTS assay (AID 1645841; active = well fitted curve in the direction sought with a large enough effect in the repeat runs; an effect the other way counts as inactive or inconclusive; also: nearly all actives have a fitted effect of over 45% in size)
# Cytochrome P450 3A4 (Homo sapiens), sequence (P08684 whole entry, looked up): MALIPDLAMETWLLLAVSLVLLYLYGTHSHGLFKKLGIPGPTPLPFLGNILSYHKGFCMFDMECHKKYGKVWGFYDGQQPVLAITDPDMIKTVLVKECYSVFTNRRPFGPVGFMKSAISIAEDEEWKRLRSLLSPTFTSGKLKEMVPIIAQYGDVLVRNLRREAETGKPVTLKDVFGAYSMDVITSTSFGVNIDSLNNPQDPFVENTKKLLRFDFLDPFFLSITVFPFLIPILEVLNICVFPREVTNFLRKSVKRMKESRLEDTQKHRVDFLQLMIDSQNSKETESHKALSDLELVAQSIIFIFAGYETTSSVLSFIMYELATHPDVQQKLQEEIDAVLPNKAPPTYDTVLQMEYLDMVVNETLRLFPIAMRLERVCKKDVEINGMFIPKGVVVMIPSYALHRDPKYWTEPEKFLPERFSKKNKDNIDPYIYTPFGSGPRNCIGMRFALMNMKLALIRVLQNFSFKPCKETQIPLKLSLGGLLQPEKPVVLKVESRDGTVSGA
# How it was run: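 Luminescent CYP3A4 activity readout: compounds plus enzyme-substrate mix 10 min at room temperature, reaction started with NADPH regenerating system for 1 h, stopped with detection reagent, read after 20 min. Ketoconazole served as control.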
# [8] = biological target: Cytochrome P450 2C9 (Homo sapiens) (UniProt P11712); test: Cytochrome P450 family 2 subfamily C member 9 (CYP2C9) small molecule antagonists: luciferase biochemical (cell-free) qHTS assay (AID 1645842; active = well fitted curve in the direction sought with a large enough effect in the repeat runs; an effect the other way counts as inactive or inconclusive; also: nearly all actives have a fitted effect of over 55% in size; also: potency is read from the fitted curve at half-maximal effect)
# Cytochrome P450 2C9 (Homo sapiens), sequence (P11712 whole entry, looked up): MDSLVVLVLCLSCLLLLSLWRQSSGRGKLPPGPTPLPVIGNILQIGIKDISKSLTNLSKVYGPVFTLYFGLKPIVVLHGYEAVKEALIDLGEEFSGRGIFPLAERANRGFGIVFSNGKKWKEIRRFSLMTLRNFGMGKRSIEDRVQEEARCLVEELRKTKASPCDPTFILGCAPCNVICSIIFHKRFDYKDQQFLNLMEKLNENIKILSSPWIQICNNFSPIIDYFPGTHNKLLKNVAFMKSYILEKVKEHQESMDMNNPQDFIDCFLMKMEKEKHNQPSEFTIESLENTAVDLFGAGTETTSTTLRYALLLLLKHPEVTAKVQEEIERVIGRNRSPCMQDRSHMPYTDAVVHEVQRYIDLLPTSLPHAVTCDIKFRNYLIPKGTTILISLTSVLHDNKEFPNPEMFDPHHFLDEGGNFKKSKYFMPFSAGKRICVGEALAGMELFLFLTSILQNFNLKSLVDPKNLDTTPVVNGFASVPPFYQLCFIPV
# How it was run: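 P450-Glo CYP2C9 system: proluciferin substrate with enzyme in mix containing 0.4% BSA, 10 min at room temperature, then NADPH regeneration solution added and incubated 1 h at 37C. Detection reagent stopped reaction; luminescence read after 20 min as RLU.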
# [9] = biological target: Papain (Carica papaya) (UniProt P00784); test: Primary qHTS assay for inhibitors of the protease papain (AID 1645873);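 also: papain turnover of Z-FR-AMC read as the AMC fluorescence gain over 10 min; series mostly up to about 50 µM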
# Papain (Carica papaya), sequence (P00784 whole entry, looked up): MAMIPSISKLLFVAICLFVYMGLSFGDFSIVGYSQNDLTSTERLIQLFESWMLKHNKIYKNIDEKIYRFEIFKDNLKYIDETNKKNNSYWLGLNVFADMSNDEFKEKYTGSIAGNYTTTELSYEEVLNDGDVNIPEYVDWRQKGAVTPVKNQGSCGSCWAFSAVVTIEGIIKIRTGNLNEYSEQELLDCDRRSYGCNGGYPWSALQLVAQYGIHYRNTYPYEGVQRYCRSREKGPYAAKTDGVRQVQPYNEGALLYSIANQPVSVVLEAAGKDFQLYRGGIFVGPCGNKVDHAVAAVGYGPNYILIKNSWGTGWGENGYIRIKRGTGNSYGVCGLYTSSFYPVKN
# [10] = biological target: N-terminal Xaa-Pro-Lys N-methyltransferase 1 (Homo sapiens) (UniProt Q9BV86); test: Confirmatory qHTS for Inhibitors of N-terminal methyltransferase 1 (NTMT1): MTaseGlo Assay (AID 1645874); also: potency is read from the fitted curve at half-maximal effect; nearly all actives have a fitted effect of over 65% in size
# N-terminal Xaa-Pro-Lys N-methyltransferase 1 (Homo sapiens), sequence (Q9BV86 whole entry, looked up): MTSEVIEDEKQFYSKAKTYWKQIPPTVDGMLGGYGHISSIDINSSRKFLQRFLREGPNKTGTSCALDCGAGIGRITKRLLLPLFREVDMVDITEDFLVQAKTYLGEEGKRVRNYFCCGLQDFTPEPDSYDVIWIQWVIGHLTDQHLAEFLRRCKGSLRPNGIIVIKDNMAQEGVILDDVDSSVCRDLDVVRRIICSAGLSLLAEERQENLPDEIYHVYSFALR
# How it was run: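 Inhibition was derived from luminescence after SAH-to-ATP conversion, scaled between no-enzyme and DMSO wells, then fitted by 4-parameter Hill. Conditions: 125 nM NTMT1, 100 uM SAM, 1 uM SPKRIA, 30 min RT.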
compound,measurement,setting,value
O=c1cc(N2CCOCC2)oc2c(-c3ccccc3)cccc12,Potency,[1],inactive
same,Potency,[2],inactive
same,max response,[3],-28.5% (inactive)
same,Potency,[4],inactive
COC(=O)C1=C(C)NC(C)=C(C(=O)OC(C)C)C1c1cccc2nonc12 (configuration not stated),Potency,[4],inactive
O=C(O)c1cn(-c2ccc(F)cc2)c2cc(N3CCNCC3)c(F)cc2c1=O,Potency,[1],inactive
same,max response,[3],19.2% (inactive) and 20.4% (inactive)
same,Potency,[4],inactive
same,Potency,[5],inactive
same,Potency,[6],inactive
same,outcome,[7],inactive
same,Potency,[8],inactive
O=C1NC(=O)C(c2ccccc2[N+](=O)[O-])=C1Nc1ccc(O)c(Cl)c1,Potency,[4],inactive
CN(C)c1ccc(O)c2c1C[C@H]1C[C@H]3[C@H](N(C)C)C(=O)C(C(N)=O)=C(O)[C@@]3(O)C(=O)C1=C2O,Potency,[1],inactive
same,Potency,[2],inactive
same,max response,[3],11.6% (inactive)
same,Potency,[4],inactive and 31.6 µM (active)
same,Potency,[6],inactive
same,outcome,[7],inactive
CCCCCCCCCCCCCCCCCCCCCCO,Potency,[4],inactive
C[C@H](Cc1ccc(O)c(O)c1)[C@@H](C)Cc1ccc(O)c(O)c1,Potency,[1],35.5 µM (active)
same,Potency,[2],7.94 µM (active)
same,max response,[3],-16.2% (inactive)
same,Potency,[4],inactive
same,Potency,[9],inactive
Cc1cccc(-c2[nH]ncc2-c2ccc3ncccc3n2)n1,Potency,[4],inactive
O=C1CCc2ccc(OCCCCN3CCN(c4cccc(Cl)c4Cl)CC3)cc2N1,Potency,[4],inactive
NS(=O)(=O)c1cc(C(=O)O)c(NCc2ccco2)cc1Cl,Potency,[4],inactive
same,Potency,[5],inactive
CNC[C@@H](O)[C@@H](O)[C@H](O)[C@H](O)CO,Potency,[4],inactive
CN1CCC(=C2c3ccccc3CCc3sccc32)CC1,Potency,[1],inactive
same,Potency,[2],25.1 µM (active)
same,Potency,[6],1.1 µM (active)
COC(=O)N[C@H](C(=O)N[C@@H](Cc1ccccc1)[C@@H](O)CN(Cc1ccc(-c2ccccn2)cc1)NC(=O)[C@@H](NC(=O)OC)C(C)(C)C)C(C)(C)C,Potency,[4],inactive
same,Potency,[5],inactive
CC(C)c1nc(CN(C)C(=O)N[C@H](C(=O)N[C@@H](Cc2ccccc2)C[C@H](O)[C@H](Cc2ccccc2)NC(=O)OCc2cncs2)C(C)C)cs1,Potency,[4],inactive
Cc1cccc(C#Cc2ccccc2)n1,Potency,[4],inactive
CCOC(=O)C1=C[C@@H](OC(CC)CC)[C@H](NC(C)=O)[C@@H](N)C1,Potency,[4],inactive
Cn1c(NCCN(CCO)CCCc2ccc([N+](=O)[O-])cc2)cc(=O)n(C)c1=O,Potency,[4],inactive
same,Potency,[5],inactive
O=P(O)(O)C(O)(Cn1ccnc1)P(=O)(O)O,Potency,[4],inactive
CCN(CC)CCOc1ccc(Nc2ncc3cc(-c4c(Cl)cccc4Cl)c(=O)n(C)c3n2)cc1,Potency,[4],inactive
O=c1c(O)c(-c2cc(O)c(O)c(O)c2)oc2cc(O)cc(O)c12,Potency,[4],inactive
Cc1cc(O)c2c(c1)C(=O)c1cc(O)cc(O)c1C2=O,Potency,[2],14.1 µM (active)
same,Potency,[9],inactive
same,Potency,[10],30.8 µM (active)
Cc1cccc(C)c1OCC(=O)N[C@@H](Cc1ccccc1)[C@@H](O)C[C@H](Cc1ccccc1)NC(=O)[C@H](C(C)C)N1CCCNC1=O,Potency,[1],39.8 µM (active)
same,max response,[3],-5.9% (inactive)
same,Potency,[6],13.8 µM (active)
OC(CN1CCN(c2cccc(Cl)c2)CC1)C(c1ccccc1)c1ccccc1 (configuration not stated),Potency,[4],inactive
C[C@H](Cn1cnc2c(N)ncnc21)OCP(=O)(O)O,Potency,[4],inactive
COc1cc2c(cc1OC)C1CC(=O)C(CC(C)C)CN1CC2 (configuration not stated),Potency,[4],inactive
CC1(C)CCC(C)(C)c2cc(NC(=O)c3ccc(C(=O)O)cc3)ccc21,Potency,[1],inactive
same,Potency,[4],inactive
same,Potency,[6],inactive
same,Potency,[8],inactive
Nc1ccc(S(N)(=O)=O)cc1,Potency,[4],inactive
same,Potency,[5],inactive
C[Se]CCC(N)C(=O)O (configuration not stated),Potency,[4],inactive
CC(=O)O[C@H]1C(=O)[C@@]2(C)C([C@H](OC(=O)c3ccccc3)[C@]3(O)C[C@H](OC(=O)[C@H](O)[C@@H](NC(=O)c4ccccc4)c4ccccc4)C(C)=C1C3(C)C)[C@]1(OC(C)=O)CO[C@@H]1C[C@@H]2O (some centres not stated),Potency,[4],inactive
Clc1ccc(C(Cn2ccnc2)OCc2c(Cl)cccc2Cl)c(Cl)c1 (configuration not stated),Potency,[4],inactive
C[C@]12CCC(=O)C=C1CC[C@@H]1[C@H]2[C@@H](O)C[C@@]2(C)[C@H]1CC[C@]2(O)C(=O)CO,Potency,[4],inactive
COC(=O)C1=C(C)NC(C)=C(C(=O)OCCCN2CCC(c3ccccc3)(c3ccccc3)CC2)C1c1cccc([N+](=O)[O-])c1 (configuration not stated),Potency,[1],39.8 µM (active)
same,Potency,[3],28.2 µM (active)
same,Potency,[4],inactive
CCN(CC)C(=S)SSC(=S)N(CC)CC,Potency,[1],28.2 µM (active)
same,Potency,[2],inactive
same,Potency,[4],inactive
same,Potency,[5],10 µM (active)
same,Potency,[6],inactive
same,Potency,[8],7.7 µM (active) and 7.76 µM (active)
same,Potency,[9],inactive
